From PubChem BioAssay AID588489 (Sanford-Burnham Center for Chemical Genomics, 2011)
The campaign covered roughly 360,000 compounds. About 1,300 (0.36%) were called active. No stated cut-off is given here; in the data, active means inhibition above about 35% (passing the limit was not always enough); inactive means the rest. The sample as a whole holds a higher share of actives than the screen did.

Molecular target: Polyadenylate-binding protein 1 (Homo sapiens) (UniProt P11940)
Test: PAM2 peptide displacement from PABP1 MLLE – biochemical, fluorescence polarization, FITC-PAM2, GST-MLLE, primary screen (AID 588489);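 further: plate controls were DMSO wells with GST-MLLE for no effect and wells lacking GST-MLLE protein for full effect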
Conditions: at 20 µM, hits give high values

Polyadenylate-binding protein 1 (Homo sapiens), sequence (P11940 whole entry, looked up): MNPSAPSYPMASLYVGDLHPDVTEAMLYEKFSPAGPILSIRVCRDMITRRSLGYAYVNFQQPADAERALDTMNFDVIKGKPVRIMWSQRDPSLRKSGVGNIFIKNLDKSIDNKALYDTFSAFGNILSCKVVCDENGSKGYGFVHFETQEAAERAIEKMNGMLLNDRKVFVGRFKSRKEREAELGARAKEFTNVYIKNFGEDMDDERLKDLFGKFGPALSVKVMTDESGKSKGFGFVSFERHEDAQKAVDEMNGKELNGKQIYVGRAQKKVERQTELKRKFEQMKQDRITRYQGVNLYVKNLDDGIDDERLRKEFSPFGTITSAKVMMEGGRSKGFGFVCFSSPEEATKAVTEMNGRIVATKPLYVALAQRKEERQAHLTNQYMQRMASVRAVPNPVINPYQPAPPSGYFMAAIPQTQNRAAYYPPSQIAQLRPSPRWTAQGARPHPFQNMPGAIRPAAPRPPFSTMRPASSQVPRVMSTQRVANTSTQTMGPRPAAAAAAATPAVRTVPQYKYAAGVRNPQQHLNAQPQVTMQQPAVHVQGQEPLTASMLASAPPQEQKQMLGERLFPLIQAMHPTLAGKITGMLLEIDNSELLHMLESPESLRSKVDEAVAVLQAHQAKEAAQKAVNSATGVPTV

SMILES	inhibition
CCOC(=O)C1=C(CSc2nnnn2C)N(C)C(=O)NC1c1ccccc1 (configuration not stated)	-3.23% (inactive)
Nc1ccc2nc3c(=O)[nH]c(=S)[nH]c3nc2c1	177% (inactive)
CNc1nccc(-c2ccc(Cl)cc2)c1C#N	11.5% (inactive)
CCOc1cc(C(=S)N2CCOCC2)ccc1OS(=O)(=O)c1ccc(Br)cc1	8.34% (inactive)
CCN1C(=O)[C@H]2[C@@H](c3ccc(C)cc3)N3C(=O)N(c4cccc(Br)c4)C(=O)[C@@]3(CC)[C@H]2C1=O	11.2% (inactive)
Oc1ccc2ccccc2c1N=Nc1nccs1	55.3% (active)
O=C(N/N=C/c1ccc(Br)o1)c1cncc(Br)c1	6.99% (inactive)
CCC(=O)N1CCC(C)(C(=O)Nc2cc(OC)c(OC)c(OC)c2)C1 (configuration not stated)	4.71% (inactive)
O=C(Cn1cnc2c(OCc3ccccc3)ncnc21)NCc1nc2ccccc2[nH]1	6.52% (inactive)
Cc1ccccc1NC(=O)CSC(=O)c1ccccc1	44.4% (active)
CC1CN(C(=O)c2ccc3c(c2)OCO3)OC(c2ccccc2)O1 (configuration not stated)	0.75% (inactive)
Cc1cc2cc(CNC(=O)c3ccc(S(=O)(=O)N4CCOCC4)cc3)ccc2[nH]1	45.1% (active)
O=C1c2cccc(OCC(=O)N3N=C(c4cccs4)CC3c3ccc(F)cc3)c2CCN1Cc1ccccc1 (configuration not stated)	0.32% (inactive)
CCOC(=O)CN1C(=O)C(O)(CC(=O)c2ccccn2)c2ccccc21 (configuration not stated)	11.1% (inactive)
COc1cccc(NC(=O)CN(C)C(=O)Cc2ccc(Cl)cc2Cl)c1	-1.03% (inactive)
CCOC(=O)C(C)n1cnc2c(nnn2-c2cccc(OC)c2)c1=O (configuration not stated)	1.6% (inactive)
CC(C)(C)OC(=O)N/N=C/c1ccc(C(=O)O)cc1	-10.6% (inactive)
O=C(O)c1cscn1	-3.08% (inactive)
CCCCC(=O)NC(c1ccc(OC)c(OC)c1)c1ccc2cccnc2c1O (configuration not stated)	5.41% (inactive)
OC(c1ccc(Cl)cc1)C(CN1CCOCC1)c1ccccc1 (configuration not stated)	-5.53% (inactive)
CCOC(=O)c1c(NC(=O)C2(C)Cc3ccccc3C(=O)O2)sc2c1CCCC2 (configuration not stated)	38.6% (active)

SMILES	inhibition
COc1cccc(Nc2ncccc2C(=O)O)c1	8.54% (inactive)
COc1ccc(Nc2ccc([N+](=O)[O-])cn2)cn1	48.7% (active)
O=C(CSC(=S)N1CCCCC1)c1c(F)cccc1F	-3.59% (inactive)
Cn1cnnc1SCc1nnc(-c2ccccc2Br)o1	-6.49% (inactive)
COC(=O)C1=C(C(=O)OC)C(c2cc([N+](=O)[O-])ccc2O)c2sc(=O)[nH]c2S1 (configuration not stated)	40.3% (active)
O=C1CCCC(O)=C1N=Nc1ccc2ncsc2c1	45.2% (active)
COc1ccc(N/N=C2/CCCCC2=O)cc1	44.5% (active)
CCOC(=O)N1CCN(C(=O)C2CCN(c3ncnc4c3sc3cccc(F)c34)CC2)CC1	-13.7% (inactive)
COCCn1c(N)c(N(Cc2ccccc2)C(=O)C2CCCCC2)c(=O)[nH]c1=O	-2.43% (inactive)
Cc1cc([N+](=O)[O-])nn1CCCC(=O)Nc1cccnc1Cl	2.45% (inactive)
CCc1c(O)nc(SCC(=O)Nc2ccccc2)n(C(C)CC)c1=O (configuration not stated)	48% (active)
O=C(CN1C(=O)c2ccc([N+](=O)[O-])cc2C1=O)Nc1nnc(C2CC2)s1	-18.6% (inactive)
C#CCOc1ccc(/C=C2/C(=O)ON=C2C)cc1OCC	26.6% (inactive)
CCn1ncc(C2=NOC(C(=O)Nc3ccccc3C(=O)OC)C2)c1C (configuration not stated)	10.5% (inactive)
COc1ccc(S(=O)(=O)N2CCSCC2)cc1	2.01% (inactive)
C=CCc1cccc2cc(C(=O)NC3CCCC3)c(=O)oc12	6.38% (inactive)
O=C(CCC(=O)OCc1cccc(C(=O)Oc2ccccc2)c1)Nc1cccc2ccccc12	9.55% (inactive)
O=C(C(Cl)Cl)N1CCN(c2ccccn2)CC1	-10.9% (inactive)
CC1CCCC(C)N1C(=O)CN1CCN(c2nc(-c3ccc(F)cc3)cs2)CC1 (configuration not stated)	-7.72% (inactive)
CCOC(=O)c1c(C)[nH]c(C2=NNC(=NC(C)COC)SC2)c1C (configuration not stated)	-90.6% (inactive)
COc1ccc(NS(=O)(=O)c2ccc(C)c(C(=O)NNC(=O)c3csc(N4CCOCC4)n3)c2)cc1	-13.1% (inactive)

SMILES	inhibition
CCN(CC(=O)Nc1ccc(NC(C)=O)cc1)C(=O)CSC(=S)N1CCCC1	5.05% (inactive)
CCOc1ccc(Cn2c(SCCCCC#N)nc3c2c(=O)n(C)c(=O)n3C)cc1OCC	44% (active)
O=C(Cc1ccc(F)cc1)N1CCN=C1SCc1cccc([N+](=O)[O-])c1	-6.14% (inactive)
O=C1CSC2=NCN(c3ccccc3)CN12	-6.21% (inactive)
CC[N+]1(CC)CC2=Cc3ccccc3CC2C1 (configuration not stated)	-5.91% (inactive)
Cc1ccc(C2SCC(=O)N2c2ccccc2)cc1 (configuration not stated)	48.1% (active)
CC12CCC(C(=O)N3CCN(c4ncccn4)CC3)(c3nc4ccccc4nc31)C2(C)C (configuration not stated)	14.9% (inactive)
COC(=O)N/N=C/c1ccc(-c2ccc(Cl)c(Cl)c2)o1	15.1% (inactive)
Cc1ccc(NC(=S)Nc2ccc(F)cc2)cc1	37.8% (active)
Cn1nnc(NC(=S)NC(=O)c2ccccc2)n1	26.2% (inactive)
CC(=O)Nc1ccc(NC(=O)C(NS(=O)(=O)c2ccc3c(c2)OCCO3)C(C)C)cc1 (configuration not stated)	1.54% (inactive)
Cc1cc2nc(C)n(CCCNC(=O)Nc3ccccc3)c2cc1C	4.6% (inactive)
COc1ccccc1-c1cc(NC(C)=O)c2ncc(-c3ccc(F)cc3)n2c1	-10.4% (inactive)
COCCCNC(=O)Cc1ccc(-n2c(C)nc3cccnc32)cc1	18.3% (inactive)
O=C1[C@@H](c2ccccc2)[C@@H](c2ccccc2)N1c1cccnc1	-0.26% (inactive)
CC1COc2ccccc2N1C(=O)c1ccc(F)cc1 (configuration not stated)	-13.6% (inactive)
CS(=O)(=O)N(CC(=O)N/N=C/c1ccccn1)c1ccc(Oc2ccccc2)cc1	1.62% (inactive)
COc1ccccc1C(=O)NC(=S)Nc1ccccc1N1CCCCC1	14.7% (inactive)
O=C(NC1(C(F)(F)F)N=C2SCCN2C1=O)c1ccco1 (configuration not stated)	35.9% (inactive)
COC(=O)C1=C(Nc2ccc(C)cc2)C=C(C)C(C(=O)OC)C1c1ccc(F)cc1 (configuration not stated)	-12% (inactive)
